{"source": "the antibiotic and cytotoxicity screens of Wong et al. (2023)", "note": "About 500 (1.3%) of roughly 39,000 compounds were called active. The full list was thinned out, with actives kept by preference."}
{"tested_on": "S. aureus RN4220", "experiment": "growth inhibition call (relative growth <= 0.2)", "conditions": "50 µM"}
{"smiles": "CC(C)NC(=O)N(C)C[C@H]1OCCCC[C@H](C)Oc2ccc(NC(=O)Nc3ccccc3)cc2C(=O)N([C@@H](C)CO)C[C@H]1C", "growth inhibition call": "inactive"}
{"smiles": "C[C@@H]1CN([C@H](C)CO)S(=O)(=O)c2ccc(C#CC(C)(C)O)cc2O[C@H]1CN(C)Cc1ccccc1", "growth inhibition call": "inactive"}
{"smiles": "CCCCC(=O)OCC(=O)[C@]1(O)Cc2c(O)c3c(c(O)c2[C@@H](O[C@H]2C[C@H](NC(=O)C(F)(F)F)[C@H](O)[C@H](C)O2)C1)C(=O)c1c(OC)cccc1C3=O", "growth inhibition call": "inactive"}
{"smiles": "CC(C)(O)CC(=O)NCCn1ccc2ncnc(Nc3ccc(Oc4cccc(C(F)(F)F)c4)c(Cl)c3)c21", "growth inhibition call": "active"}
{"smiles": "C[C@@H]1CN([C@H](C)CO)C(=O)c2cccc(NC(=O)Nc3ccc(F)cc3)c2O[C@@H]1CN(C)C(=O)Nc1ccc(C(F)(F)F)cc1", "growth inhibition call": "inactive"}
{"smiles": "CN(C)CCC=C1c2ccccc2COc2ccc(CC(=O)O)cc21.Cl", "growth inhibition call": "active"}
{"smiles": "CC[C@H]1OC(=O)C[C@@H](O)[C@H](C)[C@@H](O[C@@H]2O[C@H](C)[C@@H](O[C@H]3C[C@@](C)(O)[C@@H](O)[C@H](C)O3)[C@H](N(C)C)[C@H]2O)[C@@H](CC=O)C[C@@H](C)C(=O)/C=C/C(C)=C/[C@@H]1CO[C@@H]1O[C@H](C)[C@@H](O)[C@@H](OC)[C@H]1OC", "growth inhibition call": "active"}
{"smiles": "Cc1noc(C)c1NC(=O)Nc1ccc2c(c1)C(=O)N([C@H](C)CO)C[C@@H](C)[C@H](CN(C)Cc1ccc3c(c1)OCO3)OCCCC[C@@H](C)O2", "growth inhibition call": "inactive"}
{"smiles": "Cc1noc(C)c1NC(=O)Nc1ccc2c(c1)C(=O)N([C@H](C)CO)C[C@@H](C)[C@H](CN(C)S(=O)(=O)c1ccc(Cl)cc1)OCCCC[C@@H](C)O2", "growth inhibition call": "inactive"}
{"smiles": "C[C@@H]1CN([C@@H](C)CO)C(=O)c2cc(C#CC3(O)CCCC3)cnc2O[C@@H]1CN(C)S(=O)(=O)c1ccc(F)cc1", "growth inhibition call": "inactive"}
{"smiles": "C[C@@H]1CCCCO[C@@H](CN(C)C(=O)Nc2ccccc2)[C@@H](C)CN([C@H](C)CO)C(=O)c2cc(NC(=O)CCC(F)(F)F)ccc2O1", "growth inhibition call": "inactive"}
{"smiles": "NCC1OC(OC2C(CO)OC(OC3C(O)C(N)CC(N)C3OC3OC(CO)C(O)C(O)C3N)C2O)C(N)C(O)C1O.O=S(=O)(O)O", "note": "(stereo not drawn)", "growth inhibition call": "active"}
{"smiles": "CC1(C)[C@H](C(=O)O)N2C(=O)C[C@H]2S1(=O)=O", "growth inhibition call": "inactive"}
{"smiles": "O=C(C[C@H]1CC[C@H]2[C@@H](COC[C@H](O)CN2C(=O)Nc2ccc(C(F)(F)F)cc2)O1)NCCc1ccncc1", "growth inhibition call": "active"}
{"smiles": "O=C(CCCCCC(=O)Nc1ccccc1O)N/N=C/C[P+](c1ccccc1)(c1ccccc1)c1ccccc1", "growth inhibition call": "inactive"}
{"smiles": "CCc1nc2ccc(C(=O)NCCN3CCNC3=O)cn2c1N(CC)Cc1cccc(Br)c1", "growth inhibition call": "inactive"}
{"smiles": "COc1cc(OC)cc(-c2ccc([C@H]3CC(=O)C[C@@H](c4ccccc4)C34C(=O)OC(C)(C)OC4=O)cc2)c1", "growth inhibition call": "inactive"}
{"smiles": "C[C@@H]1CCCCO[C@@H](CN(C)Cc2ccc(C(=O)O)cc2)[C@H](C)CN([C@H](C)CO)C(=O)c2cc(NC(=O)Nc3ccc(F)cc3)ccc2O1", "growth inhibition call": "inactive"}
{"smiles": "C[C@@H]1CN([C@@H](C)CO)C(=O)c2cccc(NC(=O)C3CCCCC3)c2O[C@H]1CN(C)C(=O)Nc1ccc(C(F)(F)F)cc1", "growth inhibition call": "inactive"}
{"smiles": "CCCN(C)C[C@H]1OCCCC[C@@H](C)Oc2ccc(NC(=O)Nc3ccc(C(F)(F)F)cc3)cc2C(=O)N([C@H](C)CO)C[C@H]1C", "growth inhibition call": "inactive"}
{"smiles": "C[C@@H]1CN([C@@H](C)CO)C(=O)c2cc(NC(=O)Cn3cnnn3)ccc2O[C@H]1CN(C)CC1CCCCC1", "growth inhibition call": "inactive"}
{"smiles": "C[C@@H]1CCCCO[C@@H](CN(C)S(=O)(=O)c2ccccc2)[C@@H](C)CN([C@H](C)CO)C(=O)c2cc(NS(=O)(=O)c3ccc(Cl)cc3)ccc2O1", "growth inhibition call": "inactive"}
{"smiles": "C[C@H](CO)N1C[C@H](C)[C@@H](CN(C)Cc2ccc(Cl)c(Cl)c2)Oc2c(NS(=O)(=O)c3ccccc3)cccc2C1=O", "growth inhibition call": "inactive"}
{"smiles": "CC1(C)SC2C(NC(=O)C(C(=O)[O-])c3ccsc3)C(=O)N2C1C(=O)[O-].[Na+].[Na+]", "note": "(stereo not drawn)", "growth inhibition call": "inactive"}
{"smiles": "C[C@H](CO)N1C[C@H](C)[C@@H](CN(C)Cc2ccc(F)cc2)Oc2ncc(C#Cc3cccnc3)cc2C1=O", "growth inhibition call": "inactive"}
{"smiles": "O=C(C[C@@H]1C[C@@H]2c3cc(NC(=O)c4ccc5c(c4)OCO5)ccc3O[C@@H]2[C@H](CO)O1)NCc1ccc(Oc2ccccc2)cc1", "growth inhibition call": "inactive"}
{"smiles": "COc1cccc(NC(=O)N[C@@H]2CC[C@@H](CC(=O)N3CCN(C)CC3)O[C@@H]2CO)c1", "growth inhibition call": "inactive"}
{"smiles": "C[C@@H]1CN([C@@H](C)CO)C(=O)Cc2cc(NS(=O)(=O)c3cn(C)cn3)ccc2O[C@@H]1CN(C)CC1CCCCC1", "growth inhibition call": "inactive"}
{"smiles": "CO[C@@]12[C@@H]3N[C@@H]3CN1C1=C(C(=O)C(N)=C(C)C1=O)[C@@H]2COC(N)=O", "growth inhibition call": "active"}
{"smiles": "CC(=O)N(C)C[C@H]1Oc2ncc(C#C[C@@H](C)O)cc2C(=O)N([C@@H](C)CO)C[C@@H]1C", "growth inhibition call": "inactive"}
{"smiles": "O=C(C[C@@H]1CC[C@H]2[C@@H](COC[C@H](O)CN2S(=O)(=O)c2ccccc2)O1)N[C@H]1CCN(Cc2ccccc2)C1", "growth inhibition call": "inactive"}
{"smiles": "C[C@H](CO)N1C[C@H](C)[C@@H](CN(C)S(C)(=O)=O)Oc2cc(-c3ccccc3F)ccc2S1(=O)=O", "growth inhibition call": "inactive"}
{"smiles": "O=C(N[C@H](c1ccc(Cl)cc1)c1ccccn1)C1CCN(CCOc2ccc(Cl)cc2Cl)CC1", "growth inhibition call": "active"}
{"smiles": "Cc1cc(Cl)ccc1OCCN1CCN(C(=O)[C@H]2CC[C@@H](N)C2)CC1", "growth inhibition call": "inactive"}
{"smiles": "CO/N=C1\\CN(c2nc3c(cc2F)c(=O)c(C(=O)O)cn3C2CC2)C[C@@H]1CN", "growth inhibition call": "active"}
{"smiles": "C/C=C(/C)C(=O)O[C@H]1[C@@H](OC(C)=O)[C@@]2(CO)[C@@H](O)C[C@@]3(C)C(=CC[C@H]4[C@@]5(C)CC[C@@H](O[C@H]6O[C@H](C(=O)O)[C@@H](O[C@H]7O[C@@H](CO)[C@@H](O)[C@@H](O)[C@@H]7O)[C@@H](O)[C@@H]6O[C@H]6O[C@@H](CO)[C@@H](O)[C@@H](O)[C@@H]6O)[C@@](C)(CO)[C@@H]5CC[C@]43C)[C@@H]2CC1(C)C", "growth inhibition call": "inactive"}
{"smiles": "CC=CC1=C(C(=O)O)N2C(=O)C(NC(=O)C(N)c3ccc(O)cc3)C2SC1", "note": "(stereo not drawn)", "growth inhibition call": "inactive"}
{"smiles": "C[C@@H]1CN([C@@H](C)CO)C(=O)Cc2cc(NC(=O)c3ccncc3)ccc2O[C@@H]1CN(C)S(=O)(=O)c1ccc(F)cc1", "growth inhibition call": "inactive"}
{"smiles": "Oc1ccc(C=Cc2cc(O)cc(O)c2)cc1", "growth inhibition call": "inactive"}
{"smiles": "CC(C)[N+]1(C)C2CCC1CC(OC(=O)C(CO)c1ccccc1)C2.[Br-]", "note": "(stereo not drawn)", "growth inhibition call": "inactive"}
{"smiles": "CC[C@H]1OC(=O)[C@H](C)[C@@H](O[C@H]2C[C@@](C)(OC)[C@@H](O)[C@H](C)O2)[C@@H](C)[C@@H](O[C@H]2O[C@H](C)C[C@H](N(C)C)[C@H]2O)[C@](C)(O)C[C@@H](C)C(=O)[C@H](C)[C@@H](O)[C@]1(C)O", "growth inhibition call": "active"}
{"smiles": "C[C@@H]1CN([C@H](C)CO)C(=O)c2ccccc2-c2ccccc2CO[C@@H]1CN(C)Cc1ccc(C(F)(F)F)cc1", "growth inhibition call": "inactive"}
{"smiles": "OC[C@H]1O[C@H]2O[C@@H]3[C@@H](O)[C@H](O)[C@H](O[C@@H]4[C@@H](O)[C@H](O)[C@H](O[C@@H]5[C@@H](O)[C@H](O)[C@H](O[C@@H]6[C@@H](O)[C@H](O)[C@H](O[C@@H]7[C@@H](O)[C@H](O)[C@H](O[C@@H]8[C@@H](O)[C@H](O)[C@H](O[C@@H]1[C@@H](O)[C@@H]2O)O[C@@H]8CO)O[C@@H]7CO)O[C@@H]6CO)O[C@@H]5CO)O[C@@H]4CO)O[C@@H]3CO", "growth inhibition call": "inactive"}
{"smiles": "COc1ccc(C#Cc2ccc3c(c2)O[C@@H](CN(C)S(=O)(=O)c2ccccc2F)[C@H](C)CN([C@H](C)CO)S3(=O)=O)cc1", "growth inhibition call": "inactive"}
{"smiles": "C[C@H]1CN([C@@H](C)CO)C(=O)Cc2cc(NC(=O)CCN3CCOCC3)ccc2O[C@@H]1CN(C)C(=O)Nc1ccccc1", "growth inhibition call": "inactive"}
{"smiles": "CC(=O)c1c(C)nn(CC(=O)O)c1C", "growth inhibition call": "inactive"}
{"smiles": "COc1ccc2c3c([nH]c2c1)[C@@H](CO)N(C[C@]13CN(CCc2ccccc2)C1)C(=O)CN1CCOCC1", "growth inhibition call": "inactive"}
{"smiles": "CC(C)(C)c1ccc(OC[C@@H](O)CN)cc1", "growth inhibition call": "active"}
{"smiles": "CCCC[C@@H](C)/C=C(C)/C=C(\\C)C(=O)NC1=C[C@@](O)(/C=C/C=C/C=C/C(=O)NC2C(=O)CCC2=O)[C@@H]2O[C@@H]2C1=O", "growth inhibition call": "active"}
{"smiles": "COc1cccc2c1C(=O)c1c(O)c3c(c(O)c1C2=O)C[C@](O)(C(=O)CO)C[C@H]3O[C@H]1C[C@@H](N)[C@@H](O)[C@@H](C)O1", "growth inhibition call": "active"}
{"smiles": "CO[C@@H]1CN(C)C(=O)c2cc(NC(=O)CC(F)(F)F)ccc2OC[C@@H](C)N(C(=O)C2CCOCC2)C[C@@H]1C", "growth inhibition call": "inactive"}
{"smiles": "C[C@H](CO)N1C[C@H](C)[C@H](CN(C)S(=O)(=O)c2ccccc2)OCCCC[C@H](C)Oc2ccc(NS(=O)(=O)c3cn(C)cn3)cc2C1=O", "growth inhibition call": "inactive"}
{"smiles": "Cn1c(=O)c2cn3ncccc3c2n(C)c1=O", "growth inhibition call": "inactive"}
{"smiles": "Cn1c(=O)c2cc(S(=O)(=O)NCCC(=O)NC3CCCC3)ccc2n(C)c1=O", "growth inhibition call": "inactive"}
{"smiles": "NCCCC[C@H](NC(=O)[C@@H]1CCCN1C(=O)[C@@H]1CSSC[C@H](N)C(=O)N[C@@H](Cc2ccccc2)C(=O)N[C@@H](Cc2ccccc2)C(=O)NC(CCC(N)=O)C(=O)N[C@@H](CC(N)=O)C(=O)N1)C(=O)NCC(N)=O", "note": "(stereo partly drawn)", "growth inhibition call": "inactive"}
{"smiles": "C[C@@H]1CCCCO[C@H](CN(C)C(=O)CCCN(C)C)[C@@H](C)CN([C@@H](C)CO)C(=O)c2cc(NC(=O)Nc3cccc4ccccc34)ccc2O1", "growth inhibition call": "inactive"}
{"smiles": "COc1ccc(COC[C@]23N=C4SCc5ccccc5CN4[C@H](c4ccccc4O2)[C@H]3COC(=O)NCCCCCC(=O)NO)cc1", "growth inhibition call": "inactive"}
{"smiles": "C[C@H]1CN([C@@H](C)CO)C(=O)Cc2cc(NC(=O)Nc3cccc4ccccc34)ccc2O[C@H]1CN(C)Cc1ccc(Oc2ccccc2)cc1", "growth inhibition call": "inactive"}
{"smiles": "CN1CCN(c2cc3c(cc2F)c(=O)c(C(=O)O)cn3-c2ccc(F)cc2)CC1.Cl", "growth inhibition call": "active"}
{"smiles": "C[C@H](CO)N1C[C@H](C)[C@H](CN(C)Cc2ccc3c(c2)OCO3)OCCCC[C@H](C)Oc2ccc(NC(=O)CCC(F)(F)F)cc2C1=O", "growth inhibition call": "inactive"}
{"smiles": "C[C@@H]1CN([C@@H](C)CO)C(=O)c2cccc(NC(=O)C3CC3)c2O[C@@H]1CN(C)C(=O)NC1CCCCC1", "growth inhibition call": "inactive"}
{"smiles": "C[C@H]1CN([C@@H](C)CO)C(=O)c2cc(NS(C)(=O)=O)ccc2O[C@@H]1CN(C)C(=O)Nc1ccc(F)cc1", "growth inhibition call": "inactive"}
{"smiles": "Cc1noc(C)c1S(=O)(=O)Nc1ccc2c(c1)C(=O)N([C@H](C)CO)C[C@H](C)[C@H](CN(C)S(=O)(=O)c1c(C)noc1C)O2", "growth inhibition call": "inactive"}
